These results are taken from PubChem BioAssay (NCATS).

Several values for one entry are separate records, joined by “and”; a condition that tells them apart may be missing. Equal values may be shown once. Results filed as inconclusive are left out. Where a structure was tested more than once in an assay, its records may differ in their call. Activity calls are given as the source filed them. Calls follow the shape of the dose curve; as a rule, active = well fitted cell-killing curve with a large enough effect; inconclusive = small, poorly fitted or top-dose-only effect, or effect the other way; inactive = no such curve, though single readings can be large or run the other way.

Test [1] can be described thus: Viability qHTS for spleen associated tyrosine kinase inhibitor (SYKi) naive MV4-11 cells (AID 1963823). Also: nearly all actives have a fitted effect of over 40% in size. The conditions noted are these: MV4-11 AML viability, CellTiter-Glo luminescence, 72 h; series mostly up to 45 µM. In a few lines: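 SYKi-naive MV4-11 AML cells, 500 per well, were exposed to library compounds for 72 hr at 37 C, 5% CO2. Viability was then read by CellTiter-Glo luminescence after 10 min at room temperature.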
A general note: Quantitative high-throughput screening tests each substance at several concentrations.

A short description of test [2]: Viability qHTS for spleen associated tyrosine kinase inhibitor (SYKi) drug resistant MV4-11 cells (AID 1963824). Also: nearly all actives have a fitted effect of over 35% in size. The note with it: SYKi-resistant MV4-11 viability, CellTiter-Glo, 72 h; series mostly up to 45 µM. In a few lines: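 SYK-inhibitor-resistant MV4-11 AML cells were seeded at 500 per well onto compound and cultured 72 hours (37 °C, 5% CO2). CellTiter-Glo was then added, and after 10 min at room temperature, luminescence gave viability.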
Potency is read from the fitted curve at half-maximal effect.

For `CCC(C)(O)C(O)C(=O)OCc1ccc(O[C@@H]2O[C@H](CO)[C@@H](O)[C@H](O)[C@H]2O)c(OC)c1` (stereo not given in full), the Potency result in test [1] and in test [2] was “inactive” throughout.
With `C=CC(C)(O)CC/C=C(\C)C(=O)O[C@@H]1[C@@H](O)[C@H](OC(C)(C=C)CC/C=C(\C)C(=O)O)O[C@H](CO)[C@H]1OC(=O)/C(C)=C/CCC(C)(O)C=C` (stereo not given in full), the Potency entry in test [1] and in test [2] was “inactive” throughout.
In the case of `CC(=O)c1c(O)cc(O[C@@H]2O[C@H](CO)[C@@H](O)[C@H](O)[C@H]2O)cc1O`, the Potency result in test [1] and in test [2] was “inactive” each time.
Take `O=C(O)c1ccc(O)c2ncc(N3CCCN(CCc4cccc5ccccc45)CC3)cc12`: the Potency was 18400 nM (active) in test [1] and 10300 nM (active) in test [2].
On to `COc1cc([C@H]2OC[C@]3(OC(C)=O)[C@@H](c4ccc(O[C@@H]5O[C@H](CO)[C@@H](O)[C@H](O)[C@H]5O)c(OC)c4)OC[C@H]23)ccc1O`, for which the Potency result in test [1] and in test [2] was “inactive” each time.
For the compound `CC(=O)O[C@H]1[C@H](O[C@H]2CC[C@]34C[C@]35CC[C@]3(C)[C@@H]([C@@]6(C)CC[C@@H](C(C)(C)O)O6)[C@@H](O)C[C@@]3(C)[C@@H]5C[C@H](O[C@@H]3O[C@H](CO)[C@@H](O)[C@H](O)[C@H]3O)[C@H]4C2(C)C)OC[C@@H](OC(C)=O)[C@@H]1O`, the Potency result in test [1] and in test [2] was “inactive” throughout.
As to `COc1c(C)c(OCC(O)C(C)(C)O)cc2c1COC2=O` (stereo not given), the Potency result in test [1] and in test [2] was “inactive” each time.
As for `N#CC1C(=O)N=C(c2cc(Cl)ccc2O)C=C1c1cc(OCc2ccccc2)cc(OCc2ccccc2)c1` (stereo not given), the Potency result in test [1] and in test [2] was “inactive” throughout.
`COC1CC(=O)C23C(=O)NC(CC(C)C)C2C(C)C(C)=CC3/C=C(\C)CCC(O)C1O` (stereo not given): the Potency in test [1] was 1420 nM (active); in test [2], 1780 nM (active).
For `O=C1N=C(O)S/C1=C\c1ccc2nccnc2c1` the same measures were 13000 nM (active) and 13000 nM (active).
For `COc1cc(N2CCOCC2)ccc1Nc1ncc(F)c(Nc2ccccc2NS(C)(=O)=O)n1` the same measures were 1640 nM (active) and 2590 nM (active).
For the compound `CC(C)C(O)(CO)CCO[C@@H]1O[C@H](CO[C@H]2OC[C@](O)(CO)[C@H]2O)[C@@H](O)[C@H](O)[C@H]1O` (stereo not given in full), the Potency entry in test [1] and in test [2] was “inactive” each time.
As to `COc1cc(-c2cc(-c3cccc(O)c3)cnc2N)cc(OC)c1OC`, the Potency was 11600 nM (active) in test [1] and 9200 nM (active) in test [2].
For `CNC(=O)O[C@H]1COc2ccc(N3CCN(C4COC4)CC3)cc2[C@@H]1NC(=O)c1ccc(F)cc1` the same measures were “inactive” and “inactive”.
For `CCOC(=O)Nc1cc(-c2ccc(C)c(NS(C)(=O)=O)c2)nn2c(C)nnc12` the same measures were 651 nM (active) and 651 nM (active).
As for `Cc1cc(C)c(CNC(=O)c2cc(-c3ccc(CN4CCOCC4)cc3)cc3c2cnn3C2CCCC2)c(=O)[nH]1`, in test [1], the Potency entry was “inactive”. Besides, the Potency result in test [2] is “inactive and 14.8 µM (active)”.
On to `O=[N+]([O-])c1cccc2[nH]c(CNc3nc(N4CCOCC4)nc4c3ncn4-c3ccsc3)nc12`, for which the Potency is 14.6 nM (active) in test [1] and 20.6 nM (active) in test [2].
The corresponding values for `COc1ccccc1OCCNCC(O)CCOc1cccc2[nH]c3ccccc3c12` (stereo not given) are 9200 nM (active) and 9200 nM (active).
For the compound `Oc1ccc(CNc2ccccc2F)c2cccnc12`, the Potency is 2910 nM (active) in test [1] and 4610 nM (active) in test [2].
`COC(=O)CC[C@H](NC(=O)[C@H](CC(C)C)NC(=O)OCc1ccccc1)C(=O)N[C@@H](Cc1cnc[nH]1)C(=O)N[C@@H](CC(=O)OC)C(=O)CF`: in test [1], the viability (% of control) is 80.3% [at 9.25 µM] (inactive). Moreover, the viability, % of control in test [2] was 91.2% [at 9.25 µM] (inactive).
`CCC(C)C(=O)OC[C@H]1O[C@H](O[C@H]2O[C@H](CO)[C@@H](O)[C@H](O)[C@H]2O)[C@H](O)[C@@H](O)[C@@H]1O` (stereo not given in full): the Potency entry in test [1] and in test [2] was “inactive” throughout.
Consider `COc1cc(O)cc(C)c1C(=O)O[C@H]1[C@@H](OC(C)=O)[C@H](n2ccc(=O)[nH]c2=O)O[C@@H]1CO`, for which the Potency entry in test [1] and in test [2] was “inactive” each time.
Consider `CC1(O)CC(O)C2(O)C=COC(O[C@@H]3O[C@H](CO)[C@@H](O)[C@H](O)[C@H]3O)C12` (stereo not given in full), for which the Potency entry in test [1] and in test [2] was “inactive” throughout.
As for `O=C(Nc1cc(-c2ccccc2)nn1-c1ccccc1)c1ccc([N+](=O)[O-])cc1`, the Potency result in test [1] was “inactive”. In test [2], the Potency is 18400 nM (active).
In the case of `COc1cc(C(=O)OC[C@@]2(O)CO[C@@H](O[C@H]3[C@H](Oc4ccc(O)cc4)O[C@H](CO)[C@@H](O)[C@@H]3O)[C@@H]2O)cc(OC)c1O`, the Potency result in test [1] and in test [2] was “inactive” throughout.
As for `C[C@@H]1O[C@@H](O[C@H]2[C@H](O[C@H]3[C@H](O)[C@@H](C(=O)O)O[C@@H](O[C@H]4CC[C@@]5(C)C(CC[C@]6(C)C5CC[C@]57OC[C@@]8(CCC(C)(C)CC85)[C@H](O)C[C@]76C)C4(C)C)[C@@H]3O[C@@H]3O[C@H](CO)[C@@H](O[C@@H]4OC[C@@H](O)[C@H](O)[C@H]4O)[C@H](O)[C@H]3O)O[C@H](CO)[C@H](O)[C@@H]2O)[C@H](O)[C@H](O)[C@H]1O` (stereo not given in full), the viability (% of control) in test [1] is 77.6% [at 9.25 µM] (inactive). Besides, the viability, % of control in test [2] is 94.7% [at 9.25 µM] (inactive).
With `C/C=C/c1ccc(O[C@@H]2O[C@H](CO)[C@@H](O)[C@H](O)[C@H]2O)c(OC)c1`, the Potency result in test [1] and in test [2] was “inactive” in each case.
Take `CCCc1ncc(C[n+]2ccccc2C)c(N)n1`: the Potency entry in test [1] and in test [2] was “inactive” in each case.
In the case of `O=C1NC(=O)[C@@H](c2cn3c4c(cccc24)CCC3)[C@@H]1c1c[nH]c2ccccc12`, the Potency was 1180 nM (active) in test [1] and 1320 nM (active) in test [2].
For `C=C1C(=O)OC2C1CCC(=C)C1CC(OC(C)=O)C(=C)C12` (stereo not given) the same measures were 3260 nM (active) and 2310 nM (active).
With `COc1cc(-c2ccc(O)cc2)c(OC)c(O)c1C1=CC(=O)OC1CC(=O)O` (stereo not given), the Potency entry in test [1] and in test [2] was “inactive” in each case.
For `COC(=O)c1ccc(=O)c2nc3/c(=C/O)c(O)cc(=O)c3[nH]c12`, the Potency result in test [1] and in test [2] was “inactive” throughout.
As to `C=CC(C)(CC/C=C(\C)C(=O)OC)OC1OC(COC(=O)CC(C)(O)CC(=O)O)C(O)C(O)C1O` (stereo not given), the Potency entry in test [1] and in test [2] was “inactive” in each case.
As for `CCOC(=O)c1ccc(N(C)c2csc(-c3ccccc3)n2)cc1`, the Potency entry in test [1] and in test [2] was “inactive” each time.
`Cc1sc2c(c1C)C(c1ccc(Cl)cc1)=N[C@H](CC(=O)NCCCCNC(=O)COc1cccc3c1C(=O)N([C@H]1CCC(=O)NC1=O)C3=O)c1nnc(C)n1-2`: the Potency in test [1] and in test [2] was 46.1 nM (active) throughout.
